According to PubChem BioAssay AID1159580 (chemical genetic matrix, 2015):
Screen size: about 5,500 compounds; about 2,000 (36%) were called active. Not shown: some 18% with an inconclusive outcome. Cut-off read from the data, not from the text of the source: active = normalized growth mostly below about 0.91 (no sharp cut-off); inconclusive = no clear call, values can overlap the other calls; inactive = mostly above about 0.92. Some of the results follow.

Test: chemical genetic growth profiling, strain panel (AID 1159580);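 note: tested at 20 µM; growth read once vehicle control cultures reached saturation at 30 °C; 1 = growth at the plate median or of vehicle wells; lower values mean less growth of the strain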
Conditions: S. cerevisiae deletion strains, growth OD

Measured: normalized growth

COc1cc([C@@H]2c3cc4c(cc3[C@@H](O)C3COC(=O)C32)OCO4)cc(OC)c1O (stereo not given in full)
inactive: locus YAL021C, strain ccr4, hits give low values 0.971 | locus YAL026C, strain drs2, hits give low values 0.982 | locus YAL030W, strain snc1, hits give low values 0.986 | locus YBL061C, strain skt5, hits give low values 0.988 | locus YBR009C, strain hhf1, hits give low values 0.988 | locus YBR023C, strain chs3, hits give low values 1 | locus YBR171W, strain sec66, hits give low values 0.996 | locus YBR231C, strain swc5, hits give low values 1 | locus YBR279W, strain paf1, hits give low values 0.997 | locus YCL011C, strain gbp2, hits give low values 0.988 | locus YCL016C, strain dcc1, hits give low values 0.981 | locus YCL061C, strain MRC1, hits give low values 0.978 | locus YCL069W, strain vba3, hits give low values 0.985 | locus YCR088W, strain abp1, hits give low values 0.988 | locus YDL005C, strain med2, hits give low values 0.979 | locus YDL040C, strain nat1, hits give low values 0.981 | locus YDR001C, strain nth1, hits give low values 0.977 | locus YDR069C, strain doa4, hits give low values 0.988 | locus YDR137W, strain rgp1, hits give low values 1 | locus YDR159W, strain sac3, hits give low values 0.994 | locus YDR195W, strain ref2 0.944 | locus YDR297W, strain sur2, hits give low values 0.989 | locus YDR334W, strain swr1, hits give low values 0.977 | locus YDR335W, strain msn5, hits give low values 0.985 | locus YDR392W, strain spt3, hits give low values 1.01 | locus YEL003W, strain gim4, hits give low values 0.997 | locus YEL037C, strain rad23, hits give low values 0.981 | locus YEL061C, strain CIN8 (second series), hits give low values 0.991 | locus YER015W, strain faa2, hits give low values 0.993 | locus YER016W, strain bim1, hits give low values 0.987 | locus YER111C, strain swi4, hits give low values 0.981 | locus YER155C, strain BEM2 (second series), hits give low values 1.01 | locus YFR010W, strain ubp6, hits give low values 0.973 | locus YGL167C, strain pmr1, hits give low values 0.975 | locus YGL173C, strain kem1, hits give low values 0.992 | locus YGL227W, strain vid30, hits give low values 0.995 | locus YGL240W, strain doc1, hits give low values 1.01 | locus YGL253W, strain hxk2, hits give low values 0.934 | locus YHR013C, strain ard1, hits give low values 0.964 | locus YHR027C, strain rpn1, hits give low values 0.986 | locus YHR030C, strain SLT2, hits give low values 1.03 | locus YHR079C, strain IRE1, hits give low values 1.04 | locus YHR142W, strain chs7, hits give low values 0.971 | locus YJL092W, strain hpr5, hits give low values 0.977 | locus YJL095W, strain BCK1 (second series), hits give low values 0.981 | locus YJL095W, strain BCK1, hits give low values 1.02 | locus YJL115W, strain asf1, hits give low values 0.966 | locus YJL129C, strain trk1, hits give low values 0.977 | locus YJL154C, strain vps35, hits give low values 0.985 | locus YJL164C, strain tpk1, hits give low values 0.967 | locus YJL166W, strain qcr8, hits give low values 0.997 | locus YJL187C, strain SWE1, hits give low values 1 | locus YJR066W, strain TOR1, hits give low values 0.993 | locus YKL160W, strain elf1, hits give low values 0.973 | locus YKR026C, strain gcn3, hits give low values 0.991 | locus YKR091W, strain srl3, hits give low values 0.978 | locus YLL001W, strain dnm1, hits give low values 0.953 | locus YLL026W, hits give low values 0.987 | locus YLL041C, strain sdh2, hits give low values 0.979 | locus YLR027C, strain aat2, hits give low values 0.991 | locus YLR113W, strain HOG1, hits give low values 1.03 | locus YLR221C, strain rsa3, hits give low values 1.02 | locus YLR258W, strain gsy2, hits give low values 0.985 | locus YLR262C, strain YPT6 (second series), hits give low values 1.05 | locus YLR320W, strain mms22, hits give low values 1.02 | locus YLR342W, strain FKS1, hits give low values 0.986 | locus YLR357W, strain rsc2, hits give low values 0.966 | locus YLR370C, strain arc18, hits give low values 0.983 | locus YLR384C, strain iki3, hits give low values 0.982 | locus YML120C, strain ndi1, hits give low values 0.985 | locus YMR058W, strain fet3, hits give low values 0.979 | locus YMR125W, strain sto1, hits give low values 0.979 | locus YMR129W, hits give low values 0.997 | locus YMR205C, strain PFK2, hits give low values 0.965 | locus YMR231W, strain pep5, hits give low values 0.977 | locus YNL071W, strain lat1, hits give low values 0.991 | locus YNL183C, strain NPR1, hits give low values 0.997 | locus YNL209W, strain ssb2, hits give low values 0.993 | locus YNL248C, strain rpa49, hits give low values 0.959 | locus YNL322C, strain KRE1 (second series), hits give low values 0.991 | locus YNR049C, strain mso1, hits give low values 0.986 | locus YOR001W, strain rrp6, hits give low values 0.979 | locus YOR070C, strain gyp1, hits give low values 0.983 | locus YOR080W, strain dia2, hits give low values 1 | locus YOR083W, strain WHI5, hits give low values 0.982 | locus YOR106W, strain vam3, hits give low values 0.958 | locus YOR231W, strain MKK1, hits give low values 1.03 | locus YOR265W, strain rbl2, hits give low values 0.987 | locus YOR270C, strain vph1, hits give low values 0.94 | locus YOR290C, strain snf2, hits give low values 0.952 | locus YPL051W, strain arl3, hits give low values 1.03 | locus YPL078C, strain atp4, hits give low values 0.949 | locus YPL106C, strain sse1, hits give low values 0.99 | locus YPL240C, strain hsp82, hits give low values 0.994 | locus YPL256C, strain CLN2, hits give low values 1.02
